Molecules are shown by their SMILES. Calls of active or inactive are those of the source.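 How the source made its calls: active means compounds killing one labelled cell type while sparing the other, by normalised counts and ratio limits, not self-fluorescent; inactive means the rest.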

This experiment can be described thus: EMT-state selective cytotoxicity in co-culture – imaging, PC-3E GFP, TEM4-18 mCherry, primary screen (AID 1345086).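 Further: normalised mesenchymal count divided by normalised epithelial count so high means epithelial killing; cells exposed to compound for 72 h before imaging.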 The conditions noted are these: PC-3E GFP / TEM4-18 mCherry co-culture, imaging cell counts; at 1 µM; actives lie on both sides; counts scaled to control wells, 1 = unselective.
`COc1cc2c(cc1OC)Cc1cc(OC)c(OC)cc1Cc1cc(OC)c(OC)cc1C2`: the red/green cell ratio (normalised) is 1.03 (inactive).

Consider `CC1(C)C[C@H]2[C@@]1(O)[C@@H](O)C[C@]1(C)[C@H](O)C=C[C@]21CO`, for which the red/green cell ratio (normalised) is 0.9 (inactive).

For the molecule `C/C=C/C1=CC(=O)[C@H](O)[C@H]1O`, the red/green cell ratio (normalised) was 1.04 (inactive).

Take `C[C@@H]1O[C@@H](O[C@H]2[C@@H](Oc3cc(O)c4c(c3)O[C@H](c3ccc(O)cc3)CC4=O)O[C@H](CO)[C@@H](O)[C@@H]2O)[C@H](O)[C@H](O)[C@H]1O`: the red/green cell ratio (normalised) was 1.11 (inactive).

`CC(=O)OC1CC(C)OC(=O)CCC(O)CC1=O` (stereo not given): the red/green cell ratio (normalised) is 0.98 (inactive).

Turning to `C[C@H]1[C@H](C)CC[C@]2(C(=O)O)CC[C@]3(C)C(=CCC4[C@@]5(C)C[C@@H](O)[C@H](O)[C@@](C)(CO)C5[C@H](O)C[C@]43C)[C@H]12` (stereo not given in full), the red/green cell ratio (normalised) was 1.27 (inactive).

Regarding `O=S(=O)([O-])OC[C@H]1O[C@@](COS(=O)(=O)[O-])(O[C@H]2O[C@H](COS(=O)(=O)[O-])[C@@H](OS(=O)(=O)[O-])[C@H](OS(=O)(=O)[O-])[C@H]2OS(=O)(=O)[O-])[C@@H](OS(=O)(=O)[O-])[C@@H]1OS(=O)(=O)[O-].[Al+3].[Na+].[Na+].[O-2].[O-2].[OH-]`, the red/green cell ratio (normalised) is 0.81 (inactive).

As to `CC(C)=CCC/C(C)=C\CC1=C(C)C(=O)c2ccccc2C1=O`, the red/green cell ratio (normalised) is 0.98 (inactive).

Turning to `COC(=O)CNC(=O)c1ccc([C@H](O)c2ccccc2)cn1`, the red/green cell ratio (normalised) was 0.87 (inactive).

On to `CC(C)c1c(O)ccc2c1CCC1C(C)(C)CCC[C@]21C` (stereo not given in full), for which the red/green cell ratio (normalised) is 0.99 (inactive).

As to `CN(C)c1cccc2c(S(N)(=O)=O)cccc12`, the red/green cell ratio (normalised) was 1.01 (inactive).

For the molecule `COc1cc(OC)c2c(=O)c(OC)c(-c3ccccc3)oc2c1`, the red/green cell ratio (normalised) is 0.85 (inactive).

As for `Cc1cccc(CN2CCN(C(c3ccccc3)c3ccc(Cl)c(C)c3)CC2)c1` (stereo not given), the red/green cell ratio (normalised) was 0.79 (inactive).

Turning to `O=C1CC[C@]23/C=C/C(=O)NCCCCNCCCNC(=O)/C=C/c4ccc(c2c4)O[C@@H]3C1`, the red/green cell ratio (normalised) is 0.81 (inactive).

With `Nc1ccc2ccccc2c1S(=O)(=O)O`, the red/green cell ratio (normalised) is 0.94 (inactive).

In the case of `O=C(N[C@@H](Cc1ccc(O)cc1)C(=O)O)OCc1ccccc1`, the red/green cell ratio (normalised) is 0.96 (inactive).

For `CC(=O)OC[C@@]1(O)C[C@@]23CCC4c5ccoc5CC[C@]4(C)C2CC[C@@H]1C3` (stereo not given in full), the red/green cell ratio (normalised) is 0.98 (inactive).

Take `COc1c(N2CC[C@@H](CN)C2)c(F)cc2c(=O)c(C(=O)NO)cn(C3CC3)c12`: the red/green cell ratio (normalised) was 1.1 (inactive).

For the molecule `O=C[C@H](O)[C@@H](O)[C@H](O)CO`, the red/green cell ratio (normalised) is 0.99 (inactive).

Regarding `COC1=CC(=O)C[C@@H](C)[C@]12Cc1c(Cl)c(OC)cc(OC)c1C2=O`, the red/green cell ratio (normalised) was 0.76 (inactive).

As for `O=c1cc(-c2ccccc2)oc2cc(O)ccc12`, the red/green cell ratio (normalised) was 0.8 (inactive).

For the molecule `C=CC(C)(C)c1cccc2[nH]c3c(c12)C[C@@H]1CC[C@@]2(O)C4=CC(=O)[C@@H]5O[C@@]4(CC[C@]2(C)[C@@]31C)CC5(C)C`, the red/green cell ratio (normalised) was 1 (inactive).

With `OC[C@H]1O[C@H](OC[C@H]2O[C@@H](O)[C@H](O)[C@@H](O)[C@@H]2O)[C@H](O)[C@@H](O)[C@H]1O`, the red/green cell ratio (normalised) was 0.93 (inactive).

For `Cc1c(O)c(O)cc2oc3cc(O)cc(O)c3c(=O)c12`, the red/green cell ratio (normalised) is 1.06 (inactive).

Regarding `OCC1O[C@H](O[C@H]2OC(CO)[C@@H](O)[C@@H](O)C2O)C(O)[C@H](O)[C@@H]1O` (stereo not given in full), the red/green cell ratio (normalised) was 1.12 (inactive).

Turning to `C[C@H]1C[C@H](O)[C@H]2[C@@H](C=C[C@@](C)(O)[C@]2(C)C(=O)CCO)C1`, the red/green cell ratio (normalised) is 0.95 (inactive).

With `CC(C)CC1C(=O)OC(C(C)C)C(=O)N(C)C(C(C)C)C(=O)OC(C(C)C)C(=O)N(C)C(C(C)C)C(=O)OC(C(C)C)C(=O)N1C` (stereo not given), the red/green cell ratio (normalised) is 0.99 (inactive).

For the molecule `COC(=O)[C@]12Oc3c(c(O)cc4c3C3C=C[C@]5(C4)C(=C(O)c4c(O)cc(C)cc4[C@@H]5OC(C)=O)C3=O)C(O)=C1C(=O)C=C[C@@H]2O`, the red/green cell ratio (normalised) was 0.99 (inactive).

Turning to `OCc1cc(Br)ccc1Cl`, the red/green cell ratio (normalised) is 1.07 (inactive).

On to `C[C@H](Oc1ccc(Oc2ccc3ncc(Cl)nc3c2)cc1)C(=O)O`, for which the red/green cell ratio (normalised) was 0.92 (inactive).

As to `NC(CSCSCC(N)C(=O)O)C(=O)O` (stereo not given), the red/green cell ratio (normalised) was 1.19 (inactive).

Regarding `COc1cc([C@@]2(C)[C@@H]3[C@@H](C)CCC[C@@H]3C=C[C@@H]2C)oc(=O)c1C=O`, the red/green cell ratio (normalised) was 0.92 (inactive).

Take `CC[C@H](C)/C=C/C1=CC2=C(Cl)C(=O)[C@@]3(C)OC(=O)C(C(=O)[C@@H](C)[C@@H](C)O)=C3C2=CO1`: the red/green cell ratio (normalised) is 0.99 (inactive).

As for `CC[C@@H](C)CC(=O)N1C(=S)O[C@@H]2Cc3ccccc3[C@@H]21`, the red/green cell ratio (normalised) is 0.94 (inactive).

With `CCN(Cc1cccc(S(=O)(=O)O)c1)c1cccc(C(=C2C=CC(=[N+](CC)Cc3cccc(S(=O)(=O)O)c3)C=C2)c2ccc(O)cc2S(=O)(=O)[O-])c1`, the red/green cell ratio (normalised) is 0.88 (inactive).

On to `[N-]=[N+]=NC1[C@@H](O)C2OC(c3ccccc3)OCC2O[C@@H]1Sc1ccccc1` (stereo not given in full), for which the red/green cell ratio (normalised) is 1.1 (inactive).

With `O=C1NCC[C@@H]1Oc1ccc(Oc2cnc3ccc(Cl)cc3n2)cc1`, the red/green cell ratio (normalised) is 0.74 (inactive).

In the case of `C[C@@H]1C[C@@H](O)[C@@H](O)CO1`, the red/green cell ratio (normalised) is 1.05 (inactive).

`CCCc1oc(=O)cc(OC)c1CO`: the red/green cell ratio (normalised) was 0.86 (inactive).

`COc1c(F)c(F)cc2c(=O)c(C(=O)NO)cn(C3CC3)c12`: the red/green cell ratio (normalised) was 1.08 (inactive).

The record behind these values is PubChem BioAssay.
